From PubChem BioAssay come the findings set out here.

Test [1] in a line: inhibitors of TNFa-induced NFkB p65 translocation, primary screen, imaging, HUVEC, MLSMR starter and 10KST1 sets (AID 438;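 active = inhibition above 20% together with a positive visual image hit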;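 note: compound added about 3h40 before a 20 min TNFalpha stimulation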;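 for inhibition: signal is the nuclear over cytoplasmic p65 intensity ratio per well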). The conditions noted are these: HUVEC TNFa-induced p65 nuclear translocation; cell count: measured here: nuclei count (cytotoxicity indicator), at 2.08 µM; inhibition: at 2 µM, stronger effect = higher value, 0% TNFa-plus-vehicle, 100% no-TNFa wells.
Test [2] can be described thus: inhibitors of mutant huntingtin aggregation, primary screen, imaging, exon1htt(103Q)mCFP cells, high-content imaging (AID 483;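 active = visual image review flags a hit and inhibition of aggregation exceeds 20%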;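 note: compound exposure lasted 3 days before fixation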;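 for nuclei count: percent of the per-plate median nuclei count of sample wells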). The conditions noted are these: exon1htt(103Q)mCFP cell line, aggregate imaging, at 2 µM; inhibition of aggregation: stronger effect = higher value; nuclei count: measured here: cell count, toxicity.
The nature of test [3]: inhibitors of E-selectin induction by TNFa, primary screen, imaging, HUVEC, immunofluorescence, MLSMR starter and 10KST1 sets (AID 487;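 active = visually confirmed hit in the image check and inhibition above 20%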;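 for inhibition: signal is fraction of cell area covered by stained E-selectin grains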;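 for nuclei count: 100% = median nuclei count of all wells on the same plate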). The conditions noted are these: HUVEC TNFalpha-induced E-selectin immunofluorescence imaging, at 2 µM; inhibition: stronger effect = higher value; nuclei count: measured here: cell number, toxicity.
The nature of test [4]: DUSP6 inhibitors restoring Erk phosphorylation by chemical complementation, primary imaging in DUSP6-transfected HeLa (AID 609;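 active = compounds giving at least 50% inhibition in the cell-based MKP-3 phosphatase rescue imaging test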;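 for inhibition: phospho-Erk level distribution per well compared with pooled transfected vehicle control wells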). The conditions noted are these: HeLa MKP-3 transfected, phospho-Erk imaging KS statistic, at 10 µM, cells stimulated with TPA for 15 min.
Test [5] concerns the target Dual specificity protein phosphatase 6 (Homo sapiens) (UniProt Q16828). Described as above. The conditions noted are these: HeLa MKP-3 transfected, phospho-Erk imaging KS statistic; at 10 µM; stronger effect = higher value; cells stimulated with TPA for 15 min.
The target in test [6] is Voltage-gated potassium channel subunit beta-2 (Rattus norvegicus) (UniProt P62483). Nature of the test: KvBeta enzyme negative modulators, primary screen, biochemical, NADPH fluorescence (AID 622;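 active = fluorescence slope higher than the sample average by over 3 SD, cut at about -0.22 in these data, passing the limit was not always enough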;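 note: slope of raw intensity against log time taken from 70 to 1610 s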). The conditions noted are these: recombinant KvBeta, 4-cyanobenzaldehyde reduction, at 10 µM, stronger effect = higher value.
Sequence of Voltage-gated potassium channel subunit beta-2 (Rattus norvegicus) (P62483 whole entry, looked up): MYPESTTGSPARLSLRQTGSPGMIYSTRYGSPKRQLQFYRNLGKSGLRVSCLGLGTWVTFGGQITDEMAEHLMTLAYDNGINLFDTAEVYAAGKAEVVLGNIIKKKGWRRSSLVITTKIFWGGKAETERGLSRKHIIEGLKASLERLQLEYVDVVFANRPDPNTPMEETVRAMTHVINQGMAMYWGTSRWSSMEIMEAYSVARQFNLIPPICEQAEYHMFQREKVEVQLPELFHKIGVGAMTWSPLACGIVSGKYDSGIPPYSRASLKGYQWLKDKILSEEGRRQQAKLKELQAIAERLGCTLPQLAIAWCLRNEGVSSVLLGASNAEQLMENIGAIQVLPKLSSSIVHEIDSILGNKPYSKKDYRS
For test [7] the target is unchanged. Nature of the test: KvBeta positive modulators, primary screen, biochemical, NADPH fluorescence (AID 623;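 active = NADPH fluorescence slope more negative than the mean of all samples by about 3 SD, 99.7% confidence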;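 note: fluorescence intensity change per second fitted from 20 to 320 s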). The conditions noted are these: Recombinant KvBeta, NADPH fluorescence decrease slope, 10 min; at 10 µM; stronger effect = lower value.
The target of test [8] is Alpha-2C adrenergic receptor (Homo sapiens) (UniProt P18825). Nature of the test: modulators of alpha2C/GIRK thallium flux, primary screen, cell-based, HEK293 alpha2C/GIRK1/2 (AID 624;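 active = fluorescence slope after compound addition differing from the mean of all screened samples at 99.7% confidence, in either direction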;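 note: slope of fluorescence ratio to pre-addition baseline per second over 15 to 24 s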). The conditions noted are these: thallium flux BTC fluorescence, at 10 µM, actives lie on both sides.
Sequence of Alpha-2C adrenergic receptor (Homo sapiens) (P18825 whole entry, looked up): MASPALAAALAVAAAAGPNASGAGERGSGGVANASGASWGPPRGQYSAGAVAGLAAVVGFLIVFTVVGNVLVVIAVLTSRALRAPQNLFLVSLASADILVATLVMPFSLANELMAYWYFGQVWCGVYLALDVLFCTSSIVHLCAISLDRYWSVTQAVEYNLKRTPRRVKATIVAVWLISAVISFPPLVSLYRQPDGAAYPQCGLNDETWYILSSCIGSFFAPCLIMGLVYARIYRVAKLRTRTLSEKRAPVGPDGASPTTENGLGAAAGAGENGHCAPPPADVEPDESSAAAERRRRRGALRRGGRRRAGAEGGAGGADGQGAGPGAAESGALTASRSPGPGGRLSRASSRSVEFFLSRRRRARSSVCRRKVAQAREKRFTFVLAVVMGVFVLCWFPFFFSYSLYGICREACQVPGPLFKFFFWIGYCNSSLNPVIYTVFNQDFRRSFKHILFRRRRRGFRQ
Test [9] in a line: inhibitors of larval lipid processing in zebrafish, primary screen, whole organism, PED6 fluorescence, gall bladder and intestine (AID 686;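 active = a full or partial loss of lipid-probe fluorescence in the fish gall bladder, intestine or both, judged by eye; inactive = no fluorescence loss, or compound toxic to the fish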;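 note: larvae 5 to 7 days old with five fish per well; signal comes from phospholipase A2 cleavage of quenched PED6 carried via bile; overnight exposure to compound and PED6 before scoring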). Conditions: Zebrafish larvae PED6 lipid processing, fluorescence scoring; screened at 20 µM (by protocol).
Test [10] is described as follows: inhibitors of Chlamydomonas gravitaxis, primary screen, whole organism, Chlamydomonas reinhardtii, WT vs cilia-less mutant, absorbance, 96-well (AID 463189).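 Note: 0% = wild type cc124 cells in DMSO and 100% = ciliumless bld1 mutant cells.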 The conditions noted are these: OD600 absorbance, 2 days, at 10 µM, stronger effect = higher value.
Test [11] in a line: inhibitors of Sendai virus-induced IRF3 signaling, primary screen, TLR/RLR signaling modifier project, cell-based, Sendai virus stimulus, luciferase, 10K MLSCN set (AID 602276;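 active = inhibition at or above 50% at 10 µM; inactive = inhibition below 50%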;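 note: firefly luciferase from ISG56 promoter only with Renilla not read in this screen; 0% = Sendai virus plus DMSO and 100% = medium plus DMSO without virus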). The conditions noted are these: HEK293 RL24 IRF3 luciferase reporter, at 10 µM, stronger effect = higher value.
Test [12] can be described thus: inhibitors of poly I:C-induced TLR3 signaling, primary screen, cell-based, poly I:C stimulus, luciferase, 10K MLSCN set (AID 602277;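 active = inhibition of the reporter signal at or above 50%; inactive = inhibition below 50%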). Conditions: HEK293-TLR3 RL24 IRF3 luciferase reporter, at 10 µM, stronger effect = higher value.
Test [13] deals with Muscarinic acetylcholine receptor M4 (Homo sapiens) (UniProt P08173). Nature of the test: compounds altering M4/GIRK thallium flux, either direction, primary screen, M4 allosteric agonist project, cell-based, HEK293 M4/GIRK, BTC-AM (AID 625;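 active = fluorescence slope after compound addition differing from the mean of all tested samples at 99.7% confidence, mostly higher but some lower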;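 note: thallium influx through GIRK channels coupled to M4 in HEK293 cells with BTC-AM dye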). Conditions: at 10 µM, actives lie on both sides.
Sequence of Muscarinic acetylcholine receptor M4 (Homo sapiens) (P08173 whole entry, looked up): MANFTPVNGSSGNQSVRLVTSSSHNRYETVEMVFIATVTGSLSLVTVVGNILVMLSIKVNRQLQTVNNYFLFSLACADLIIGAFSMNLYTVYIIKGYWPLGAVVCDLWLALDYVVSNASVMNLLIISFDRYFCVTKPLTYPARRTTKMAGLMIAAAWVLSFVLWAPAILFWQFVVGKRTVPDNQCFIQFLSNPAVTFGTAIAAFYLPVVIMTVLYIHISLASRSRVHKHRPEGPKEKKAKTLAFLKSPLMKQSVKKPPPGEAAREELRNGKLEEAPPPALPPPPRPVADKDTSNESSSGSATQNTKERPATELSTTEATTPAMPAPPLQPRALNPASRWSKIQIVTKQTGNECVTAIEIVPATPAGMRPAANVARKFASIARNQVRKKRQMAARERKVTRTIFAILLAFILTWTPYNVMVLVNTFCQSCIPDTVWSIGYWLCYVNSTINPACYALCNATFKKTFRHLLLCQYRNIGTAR
Setting [14] is: measured here: cell density z-score.
[15] abbreviates: measured here: nuclear c-Myc green intensity z-score.
Setting [16] is: measured here: nuclear pErk red intensity z-score, stronger effect = higher value.

Several values for one entry are separate records, joined by “and”; a condition that tells them apart may be missing. Equal values may be shown once. Activity calls are given as the source filed them.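 Rule for the calls, unless noted: active = inhibition at or above 50% relative to wild type and mutant plate controls; inactive = inhibition below 50%.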

Sequence of Dual specificity protein phosphatase 6 (Homo sapiens) (Q16828 whole entry, looked up): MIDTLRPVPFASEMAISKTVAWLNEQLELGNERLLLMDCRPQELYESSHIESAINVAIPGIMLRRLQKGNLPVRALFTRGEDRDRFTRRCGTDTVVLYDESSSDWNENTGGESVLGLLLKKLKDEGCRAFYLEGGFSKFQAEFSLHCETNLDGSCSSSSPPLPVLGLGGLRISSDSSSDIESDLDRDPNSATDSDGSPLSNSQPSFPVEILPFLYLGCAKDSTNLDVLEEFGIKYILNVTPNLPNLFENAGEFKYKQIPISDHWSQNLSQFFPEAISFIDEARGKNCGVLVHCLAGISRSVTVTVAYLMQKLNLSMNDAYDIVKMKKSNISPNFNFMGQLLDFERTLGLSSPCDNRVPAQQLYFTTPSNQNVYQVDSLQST

With `OC(CCN1CCCCC1)(c1ccccc1)c1ccccc1`, the cell count in test [1] was found to be 674. In addition, the inhibition is -1.6% (inactive) in test [1]; -75.5% (inactive) in [3]; -0.493% (inactive) in test [5]; -6.75% (inactive) in [10]; 16.1% (inactive) in [11]; 48% (inactive) in [12]. In addition, in test [2], the inhibition of aggregation was -18% (inactive). Further, the nuclei count in [2] was 108%; in [3], 114%. The z-score in [4] (setting [14]) was 0.144; in test [4] (setting [15]), -1.15; in test [4] (setting [16]), -0.931. Also, in test [6], the fluorescence slope was -0.458 (inactive). In addition, the NADPH fluorescence slope in [7] was -3.9e-05 (inactive). The slope in test [8] is 0.00533 (inactive). In test [9], the molecule was classed as inactive.
Consider `Cc1nn(C)cc1C1C2=C(CC(C)(C)CC2=O)OC2=C1C(=O)CC(C)(C)C2`, for which the cell count in test [1] is 616. Further, the inhibition was -2.2% (inactive) in [1]; -77.9% (inactive) in test [3]; 2.46% (inactive) in test [5]; 1.65% (inactive) in test [10]; 10.6% (inactive) in [11]; 18% (inactive) in test [12]. Also, in [2], the inhibition of aggregation is 2.2% (inactive). Further, the nuclei count in [2] came to 108%; in test [3] it was 140%. Moreover, the values for the z-score in test [4] (setting [14]), in test [4] (setting [15]) and in [4] (setting [16]) were 0.812, 0.307 and -0.678, respectively. The fluorescence slope in test [6] is -0.337 (inactive). Also, the NADPH fluorescence slope in test [7] is -6.9e-06 (inactive). For the same molecule, the slope in test [8] is 0.00477 (inactive). The molecule was called inactive in test [9].
`C[C@]12C=CC(=O)C=C1CC[C@@H]1[C@@H]2[C@@H](O)C[C@@]2(C)[C@H]1CC[C@]2(O)C(=O)COC(=O)CCC(=O)O`: in test [1], the cell count was 671. The inhibition in test [1] was -6.3% (inactive); in test [3], -27.3% (inactive); in test [5], 19.2% (inactive); in test [10], 15.8% (inactive); in [11] it was 6.58% (inactive); in [12], 46.6% (inactive). Further, in test [2], the inhibition of aggregation was 6.5% (inactive). Besides, the nuclei count stood at 85.8% in test [2] and 120% in test [3]. Further, the z-score is 1.3 in test [4] (setting [14]), 0.17 in test [4] (setting [15]) and -0.0671 in test [4] (setting [16]). In test [6], the fluorescence slope was -0.471 (inactive). Also, in [7], the NADPH fluorescence slope was -8e-05 (inactive). The slope in test [8] was 0.00574 (inactive). The outcome in test [9] was inactive.
As to `COc1cc([C@@H]2[C@H]3CN(C)CC=C3C(C#N)=C(N)C2(C#N)C#N)cc2c1OCO2`, the cell count in [1] was found to be 394. Further, the inhibition in test [1] is -2.2% (inactive); in test [3], -39.2% (inactive); in test [5], 57.9% (inactive); in test [10], 38% (inactive); in test [11], 4.57% (inactive); in [12], 19.8% (inactive). The inhibition of aggregation in test [2] was 31.8% (inactive). Further, the nuclei count in test [2] stood at 111%; in test [3], 109%. Also, the z-score in test [4] (setting [14]) was 0.739; in [4] (setting [15]) it was -0.834; in test [4] (setting [16]), 0.31. Besides, the fluorescence slope in [6] was -0.309 (inactive). For the same molecule, the NADPH fluorescence slope in test [7] is 9.9e-07 (inactive). In addition, the slope in test [8] was 0.00454 (inactive). Moreover, in [9], the outcome was inactive.
Take `COc1cc(N2C(=O)CSC23C(=O)Nc2ccccc23)cc(OC)c1OC` (stereo not given): the cell count in test [1] amounted to 512. For the same molecule, the inhibition in test [1] is -13.1% (inactive); in [3], -26.2% (inactive); in test [5] it was 1.6e-07% (inactive); in test [10] it was 24.8% (inactive); in test [11], 2.33% (inactive); in test [12] it was 10.8% (inactive). For the same molecule, the inhibition of aggregation in test [2] is -13.9% (inactive). Moreover, the nuclei count was determined as 99.6% in [2] and 105% in test [3]. In addition, the z-score is -0.126 in [4] (setting [14]), -0.03 in [4] (setting [15]) and 0.793 in test [4] (setting [16]). In addition, the fluorescence slope in test [6] was -0.342 (inactive). In addition, the NADPH fluorescence slope in test [7] was 6.8e-06 (inactive). Also, the slope in test [8] is 0.00524 (inactive). Further, the outcome in [9] was inactive.
For `CCN(CC)C(=O)c1sc2nc(-c3cccs3)cc(-c3cccs3)c2c1N`, the cell count in test [1] worked out at 443. For the same molecule, the inhibition in test [1] is -1.7% (inactive); in test [3] it was -166% (inactive); in [5], 9.61% (inactive); in test [10], 15.5% (inactive); in test [11], 20.8% (inactive); in test [12] it was 23.7% (inactive). The inhibition of aggregation in [2] is 0.6% (inactive). For the same molecule, the nuclei count stood at 90% in test [2] and 121% in [3]. For the same molecule, the z-score in [4] (setting [14]) is 1.5; in test [4] (setting [15]), -1.58; in test [4] (setting [16]) it was -0.775. Moreover, the fluorescence slope in test [6] was 1.5e-14 (active); in test [13] it was -0.00241 (active). For the same molecule, in test [7], the NADPH fluorescence slope was 0 (inactive). Besides, the slope in [8] is 0.00378 (inactive). Also, in test [9], the outcome was “active; no signal in gallbladder and intestine”.
For the molecule `CCCCC1C(=O)N(c2ccccc2)N(c2ccccc2)C1=O`, the cell count in [1] amounted to 638. In addition, the inhibition in [1] is 4.6% (inactive); in [3], -26.6% (inactive); in test [5] it was 8% (inactive); in [10] it was 5.13% (inactive) and -8.61% (inactive); in test [11], 19.9% (inactive); in [12] it was 41.2% (inactive). In test [2], the inhibition of aggregation was -5.9% (inactive). Also, the values for the nuclei count in [2] and in test [3] were 96.9% and 109%, respectively. The z-score in test [4] (setting [14]) is 1.68; in test [4] (setting [15]), -0.325; in [4] (setting [16]), -0.291. Besides, in test [6], the fluorescence slope is -0.483 (inactive). Also, the NADPH fluorescence slope in test [7] was -4.2e-05 (inactive). The slope in test [8] is 0.00446 (inactive). In addition, the molecule was called inactive in [9].
On to `CN1C(=O)c2c(sc3c2CCCC3)NC1c1ccccc1O` (stereo not given), for which the cell count in test [1] was 432. In addition, the inhibition in test [1] was -5.1% (inactive); in test [3], -128% (inactive); in test [5] it was -2.59% (inactive); in [10], 15.4% (inactive); in test [11], -8.68% (inactive); in test [12], -24.4% (inactive). Also, the inhibition of aggregation in test [2] is -1.6% (inactive). Further, the nuclei count was 97.6% in [2] and 136% in test [3]. The z-score in test [4] (setting [14]) is 1.59; in test [4] (setting [15]), -1.82; in test [4] (setting [16]), 0.821. Also, the fluorescence slope in test [6] was -0.47 (inactive); in test [13], 0.00402 (inactive). The NADPH fluorescence slope in test [7] is -0.000117 (inactive). Further, the slope in test [8] was 0.00476 (inactive). Moreover, the molecule was classed as inactive in test [9].
`CC1(C)O[C@@H]2C[C@H]3[C@@H]4C[C@H](F)C5=CC(=O)CC[C@]5(C)[C@H]4[C@@H](O)C[C@]3(C)[C@]2(C(=O)CO)O1`: the cell count in test [1] came out at 547. For the same molecule, the inhibition in test [1] is -0.5% (inactive); in [3], 1.2% (inactive); in test [5], -2.46% (inactive); in test [10], 6.62% (inactive); in test [11], -7.22% (inactive); in [12] it was 22% (inactive). In [2], the inhibition of aggregation is -27.2% (inactive). Moreover, the nuclei count in [2] stood at 54.1%; in [3], 102%. Besides, the z-score in test [4] (setting [14]) is -0.857; in test [4] (setting [15]), -0.0426; in [4] (setting [16]) it was 0.461. In addition, the fluorescence slope in test [6] is -0.476 (inactive). For the same molecule, the NADPH fluorescence slope in [7] was -9e-05 (inactive). Besides, in test [8], the slope is 0.00483 (inactive). Moreover, the result in test [9] was inactive.
